Source: PubChem (National Center for Advancing Translational Sciences (NCATS))
CHX counter – Cycloheximide Counterscreen for Small Molecule Inhibitors of Shiga Toxin. max response, %. cell reporter, cycloheximide protein synthesis inhibition counterscreen. hit rate 12% among 300,000; in the data active means max response mostly above about 13%, no sharp cut-off; inactive means mostly below about 14%; further: read at 38.3 µM for the half of the compounds with a filed dose; 0% is about no effect
Pf growth 48h – Primary qHTS for delayed death inhibitors of the malarial parasite plastid, 48 hour incubation; P. falciparum luciferase growth in erythrocytes, 48 h; Potency, µM (highest dose often 28.7 µM), without a hit: at the top dose activity change, negative = inhibition, usual class: inhibitors; hit rate 5.9% among 310,000; AID 504832, 2011; further: potency means the concentration at half of the fitted maximal effect; on the % scale 0 is the no-effect control and ±100 the full control effect
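Here the parasites carry a stable luciferase gene and grow inside erythrocytes in Albumax-based RPMI medium with compound for one erythrocytic cycle. Activity is scored as loss of luminescent signal.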
Shiga toxin inh – A qHTS for Small Molecule Inhibitors of Shiga Toxin | Vero cells, Shiga toxin protein synthesis inhibition reporter | inhibition, % at 38.7 µM | hit rate 9.2% among 290,000; in the data active means inhibition mostly above about 28%, no sharp cut-off; inactive means mostly below about 43%; further: 0% is about no effect
Pf growth 96h – Primary qHTS for delayed death inhibitors of the malarial parasite plastid, 96 hour incubation; P. falciparum luciferase reporter growth, 96 h; Potency, µM (series often up to 28.7 µM), inactives show top-dose activity change, negative = inhibition, actives largely listed as inhibitors; hit rate 6.9% among 320,000; AID 504834, 2011; further: potency means the concentration at half of the fitted maximal effect; on the % scale 0 is the no-effect control and ±100 the full control effect
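P. falciparum expressing integrated firefly luciferase, in erythrocytes at 2% hematocrit, 0.05% parasitemia, incubated with compounds 96 h at 37 C, 5% CO2. Growth inhibition read as loss of luminescence; two-generation exposure targets delayed-death apicoplast inhibitors.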
HCMV antiviral – qHTS Assay for inhibitors of the human cytomegalovirus (HCMV). AID 1259415, 2018. HFF cells, HCMV-luciferase reporter, 72 h; active compounds read low. hit rate 4.5% among 410,000. activity change, negative = inhibition, % at 57.5 µM; in the data active means activity change below about -60%; inconclusive means no clear call, values can overlap the other calls; inactive means above about -39%; further: on the % scale 0 is the no-effect control and ±100 the full control effect
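Two compound doses tested in HFFs infected with HCMV-luciferase, MOI 1 PFU/cell, 72 h at 37C. Lysate luminescence read with OneGlo; data normalized against buffer-only and 10uM Salinomycin inhibitor controls.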
Numbers without * were called inactive; i = inactive; ? = inconclusive; nt = no result given; ! = a repeat was not active; [ ] = dose if it differs, or a comment. Hits are enriched below; roughly 20% of the tested compounds scored in any of these assays. Unless noted, the call rests on the fitted dose curve; in most records, active means well fitted inhibition curve with a large enough effect; inconclusive means small, poorly fitted or top-dose-only effect, or another doubt; inactive means no such curve, though single readings can be large or run the other way.

SMILES	CHX counter	Pf growth 48h	Shiga toxin inh	Pf growth 96h	HCMV antiviral
CCS(=O)(=O)c1nc2ccccc2n1Cc1ccccc1Cl	0.8	?	21.2	10.4µM*	-67.3*
Cc1cc(N2CCOCC2)n2nc(C(F)(F)F)c(-c3ccccc3)c2n1	-1.5	-7.3%	-5.9	6.2%	-17.5
O=C(NN=C(Cc1ccccc1)Cc1ccccc1)c1ccc(F)cc1	35.9*	-31.7%	76.6*	13.1µM*	-39.8
Cc1cccc(Nc2nc(N)nc(N)c2S(=O)(=O)c2ccccc2)c1	nt	nt	nt	nt	-102.8*
COc1ccc2c(c1)[nH]c(=O)c1sc3ccccc3c12	-2.3	36.4%	-12.5	88.7%	nt
C[C@H](NC(=O)c1nc[nH]c1C(=O)N(C)CCO)c1ccccc1	nt	nt	nt	nt	0.9
Cc1cc(C)c(NC(=O)CSc2nc(=O)n(Cc3ccco3)c3c2CCC3)c(C)c1	nt	nt	nt	nt	-12.5
CC[C@H](C)[C@@H](C(=O)NCCCCCCCCCCC(=O)N1CCN(C(=O)OC(C)(C)C)CC1)n1cc(CCCCCNC(=O)OC(C)(C)C)nn1	nt	1.47µM*	nt	1.04µM*	-69.5*
Cc1ccccc1N(C(=O)c1snc(C(N)=O)c1N)C(C(=O)NCc1ccccc1)c1ccc(O)cc1 (stereo unspecified)	-3.5	?	-7.3	34.8%	18.3
O=C1NC(=S)NC(=O)C1=Cc1ccc(OCc2ccccc2)cc1	nt	nt	nt	nt	-18.7
COc1ccccc1NC(=O)c1ccc(S(=O)(=O)N2CCCC(C)C2)cc1 (stereo unspecified)	-0.9	-16.9%	-6.8	19.9%	-63.5*
O=[N+]([O-])c1ccccc1CSc1nnc2ccccn12	39.6*	110.8%	53.2*	63.1%	53.4
Nc1ccc2nc(CCCCc3nc4ccccc4[nH]3)[nH]c2c1	-2.8	?	-5.4	?	16.7
COc1ccc(-c2c(C#Cc3ccsc3)c3cc(-c4cccc5[nH]ccc45)ccc3n2C)cc1	nt	1.31µM*	nt	2.33µM*	-0.4
CCc1cc2c(SCC(=O)c3ccccc3)ncnc2s1	45.5*	92.2%	73.4*	?	80.7
O=[N+]([O-])c1cccc(Nc2nc(Cl)nc(Cl)n2)c1	3.0	49.1%	-6.2	11.7µM*	-30.4
CCc1nnc(SCC(=O)Nc2ccccc2Cl)nc1CC	3.1	13.4%	0.3	2.2%	8.6
CSCC[C@H](NC(=O)C1CCN(S(=O)(=O)c2ccc(C)cc2C)CC1)c1nc2ccccc2[nH]1	nt	nt	nt	nt	-33.6
CN1C(=O)/C(=C/c2ccc(OCc3ccc(C(=O)O)cc3)c(Cl)c2)NC1=S	0.7	12.9%	1.6	?	60.5
CCc1nc(Nc2ccc(OC)c(OC)c2)c2nnn(Cc3ccccc3Cl)c2n1	-1.9	?	10.7	-12.2%	?
Clc1ccc2c(NCCNC3CCCCC3)ccnc2c1	nt	nt	nt	nt	-83.6*
O=C(NCCC1=CCCCC1)C1CCN(C(=O)c2ccc(Cl)cc2)CC1	30.6*	-9.2%	66.5*	-3.0%	3.8
O=S(=O)(NCc1ccccc1)c1cccc(S(=O)(=O)N2CCOCC2)c1	-4.8	nt	-16.1	0.0586µM*	?
COc1ccc(-c2oc3ccccc3c(=O)c2OC(C)=O)cc1	33.9*	?	68.2*	?	-33.3
O=C(NN1CCOCC1)c1cc(S(=O)(=O)Nc2cccc(C(F)(F)F)c2)ccc1Cl	-1.6	1.6%	-3.1	1.3%	14.9
SMILES	CHX counter	Pf growth 48h	Shiga toxin inh	Pf growth 96h	HCMV antiviral
Cn1cccc1-c1cc(C(=O)N2CCc3c([nH]c4ccccc34)C2c2ccccn2)[nH]n1 (stereo unspecified)	-2.5	?	-20.4	-0.5%	9.5
COc1ccc(N(C(=O)c2ccco2)C(C(=O)NC2CCCC2)c2ccc(N(C)C)cc2)cc1 (stereo unspecified)	0.7	nt	-16.2	nt	-7.8
Cc1ccc2c(c1)CC(C)N2S(=O)(=O)c1nnc(NC(=O)c2ccccc2F)s1 (stereo unspecified)	nt	nt	nt	nt	30.5
O=C(CCNS(=O)(=O)c1ccc(Br)cc1)NCCCSc1ccccc1	nt	?	nt	?	-20.6
O=C(NCCc1ccccc1)c1c(F)c(F)c(F)c(F)c1F	11.3	-16.8%	32.5*	-0.6%	?
COc1ccc(OC)c(C2C(C(C)=O)=C(C)Nc3ncnn32)c1 (stereo unspecified)	-6.7	16.5%	-7.0	229.3%	-18.4
CCc1ccccc1NC(=O)NC1CCCCC1	14.2*	nt	12.7	?	-15.7
CC(Sc1cccc[n+]1[O-])C(=O)Nc1cccc([N+](=O)[O-])c1 (stereo unspecified)	16.3*	12.9%	19.4	20.0%	-10.5
CN1CCN(C2=C(Cl)C(=O)N(C3CCCCC3)C2=O)CC1	0.4	-9.9%	4.8	-25.1%	-95.3*
COc1ccc(-n2c(C)cc(/C=C3/SC(=S)N(C)C3=O)c2C)cc1	8.8	41.3%	11.5	0.329µM*	?
CN1CCCC1CCNc1ccc2c(=O)c3ccccc3oc2c1 (stereo unspecified)	40.9*	44.5%	32.7	152.0%	59.8
CCOc1ccccc1Nc1cc(C)c2cccc(C)c2n1	-0.8	58.9%	nt	208.5%	37.2
Cc1ccc(NCCc2ccc(C)nc2)cc1	11.6	nt	-10.6	148.6%	5.5
COc1cc(C#Cc2c(-c3ccccc3)n(C)c3ccccc23)cc(OC)c1	1.9	?	-5.8	11.7µM*	-5.5
COC(=O)CCCNC(=O)c1ccc(S(=O)(=O)NCc2ccco2)cc1	nt	-0.7%	nt	0.5%	-26.8
Nc1c(Cl)ncnc1N/N=C/c1ccnc2ccccc12	10.4	74.7%	20.4	64.8%	-14.1
CCOc1ccccc1NC(=O)COC(=O)CCOc1cc(C)ccc1C	nt	-17.0%	nt	11.9%	-15.1
CC(NC(=O)c1cc2c(=O)n(C)c3ccccc3c2n1C)c1ccc2c(c1)OCCO2 (stereo unspecified)	nt	nt	nt	nt	0.2
Cc1ccc(-c2ccc(=O)n(Cc3ccc(F)cc3)n2)cc1	0.6	-7.8%	14.2	-4.5%	-63.2*!
CN(CC1COc2ccccc2O1)c1nc(-c2cccnc2)nc2ccccc12 (stereo unspecified)	-6.0	?	-11.7	?	-16.8
COCCCNC(=O)Cn1nnc(-c2ccc(NC(=O)c3ccccc3OC)cc2)n1	6.3	?	20.5	?	-16.4
N#Cc1nc(COc2ccc(Br)cc2)oc1N1CCCCCC1	9.2	nt	-3.5	?	-17.7
CCOc1ccc(/C=C/c2nc(C#N)c(NC(C)CC)o2)cc1 (stereo unspecified)	nt	nt	nt	nt	-36.0
COc1ccc(-n2c(=S)[nH]c3cc(C(=O)N4CCN(c5ccccc5)CC4)ccc3c2=O)cc1	-5.0	-8.8%	-6.0	2.08µM*	-28.0
COc1cc(C(=O)Nc2ccccc2OCc2cc(=O)n3cc(C)sc3n2)cc(OC)c1OC	nt	nt	nt	nt	-5.2
S=C(Nc1ccc(Nc2ccccc2)cc1)NC1CCCCCC1	-1.9	-18.0%	-8.5	-7.3%	-86.9*
Cc1cc(NC(=O)c2ccc(NC(=O)C3CC3)cc2)no1	29.8*	15.2%	61.4*	-7.2%	-3.5
